This experiment is described as follows: NCI Yeast Anticancer Drug Screen. Data for the cln2 rad14 strain (AID 165).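 Note: 0% = growth equal to vehicle treated cultures.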 To be noted: S. cerevisiae cln2 rad14 strain, stronger effect = higher value. The method, then:
Growth inhibition of yeast strains with defined genetic alterations is measured as a screen for potential anti-cancer activity. Selected strains with alterations in DNA damage repair or cell cycle control were exposed to compounds and growth inhibition was measured relative to vehicle treated controls. The strain used in this assay is cln2 rad14

The mark [1] stands for this setting: at 5.0 µM (retest, dose inferred, filed as 0.5).
[2] abbreviates: at 50.0 µM (retest, dose inferred, filed as 5.0).

Compounds without any hit were thinned out: in the full panel of roughly 79,000, 15% have a hit. Values without a mark were called inactive. Active and inactive are the calls of the source. Cut-off read from the data, not from the text of the source: active = growth inhibition above about 70%; inactive = the rest.

With `Fc1cccc(C2N(Cc3ccc(N(CCCl)CCCl)cc3Cl)CCCN2Cc2ccc(N(CCCl)CCCl)cc2Cl)c1`, the growth inhibition is -5% under setting [1], 93% (active) under setting [2] and -6.1% (at 50.0 µM).

`CCCCCCCCCC[Se]C#N`: the growth inhibition was 15% under setting [1], 99% (active) under setting [2] and 97.3% (active) (at 50.0 µM).

Consider `CC(=O)Oc1cccc2c1CC(C[Se]c1ccccc1)C(=O)O2` (configuration not stated), for which the growth inhibition was 3% under setting [1], 23% under setting [2] and 25.4% (at 50.0 µM).

Regarding `C[C@@H]1CCC2[C@@H](C)[C@H](O[C@H]3O[C@@H]4O[C@@]5(C)CCC6[C@H](C)CCC([C@H]3C)[C@]64OO5)O[C@@H]3O[C@@]4(C)CCC1[C@@]23OO4` (some centres not stated), the growth inhibition by setting is: under setting [1], 79% (active); under setting [2], 93% (active); (at 50.0 µM) 89.7% (active).

With `O=C(CBr)Nc1ccccc1Cl`, the growth inhibition reads like this: under setting [1], 20%; under setting [2], 99% (active); (at 50.0 µM) 98.5% (active).

Take `O=[As]c1ccc([N+](=O)[O-])cc1` (configuration not stated): the growth inhibition runs as follows: under setting [1], 58%; under setting [2], 98% (active); (at 50.0 µM) 98.9% (active).

Regarding `CC1CCC2(NC1)OC1CC3C4CCC5CC(OC6OC(CO)C(OC7OC(CO)C(O)C(OC8OCC(O)C(O)C8O)C7OC7OC(CO)C(O)C(O)C7O)C(O)C6O)CCC5(C)C4CCC3(C)C1C2C` (configuration not stated), the growth inhibition was -19% under setting [1], 68% under setting [2] and 28.8% (at 50.0 µM).

On to `CC(=O)OC1C(O)C(C)OC(OC2C(OC(=O)C3CCC4C(C3)OC3(CC(OC(=O)/C=C/c5ccccc5)C(C)CO3)C43CO3)OC(C)C(O)C2OC(C)=O)C1O` (configuration not stated), for which the growth inhibition reads like this: under setting [1], 24%; under setting [2], 96% (active); (at 50.0 µM) 90.1% (active).

On to `C[N+]1(CCCl)CC[N+](C)(CCCl)CC1` (configuration not stated), for which the growth inhibition runs as follows: under setting [1], 2%; under setting [2], 96% (active); (at 50.0 µM) 94.3% (active).

With `CC1(O)CC([CH2][Hg][I])OC([CH2][Hg][I])C1` (configuration not stated), the growth inhibition is, setting by setting: under setting [1], 99% (active); under setting [2], 98% (active); (at 50.0 µM) 98% (active).

Regarding `COc1cc(Br)cc(/C=C(\C)[N+](=O)[O-])c1O`, the growth inhibition reads like this: under setting [1], -5%; under setting [2], 94% (active); (at 50.0 µM) 99.5% (active).

On to `C/C(=N\N=C(\[Se])N1CCN(c2ccccn2)CC1)c1ccccn1`, for which the growth inhibition under setting [1] is -9%, the growth inhibition under setting [2] is 83% (active) and the growth inhibition (at 50.0 µM) was 9.4%.

`CC(C(=O)C1CCCCC1)[n+]1ccccc1` (configuration not stated): the growth inhibition is, setting by setting: under setting [1], 9%; under setting [2], -2%; (at 50.0 µM) 48.5%.

For the compound `O=C(O)c1cc([N+](=O)[O-])c(Cl)c([N+](=O)[O-])c1Cl`, the growth inhibition by setting is: under setting [1], 38%; under setting [2], 100% (active); (at 50.0 µM) 43.1%.

The values are drawn from PubChem BioAssay (NCI).
